This passage reports outcome and Potency results from PubChem BioAssay (NCATS).

Assay [1] can be described thus: Primary qHTS for small molecule stabilizers of the endoplasmic reticulum resident proteome: Secreted ER Calcium Modulated Protein (SERCaMP) assay (AID 1508630). The essentials: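 GLuc-SERCaMP-expressing SH-SY5Y cells, pretreated 16 h with compound, are challenged with thapsigargin to empty ER calcium stores; after 4 h, coelenterazine is added directly to the medium and luminescence is imaged.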

Assay [2] can be described thus: A High-Content qHTS Against Drug Library for the Identification of Small Molecules that Inhibit DYT1 Early Onset Primary Dystonia-Associated Cell Pathology (AID 1645839; calls by dose curve; note: series mostly up to about 46 µM). The procedure, abridged: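 Readout: %pathology, the punctate EGFP-TorsinA distribution from imaging, as the primary channel and cell count as the toxicity counterscreen. HEK293 Flp-In cells expressing delE TorsinA were induced with tetracycline and treated with compound for 48 h.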
On the technique in general: qHTS replaces the single test concentration by a dilution series.

The target in assay [3] is Cytochrome P450 2D6 (Homo sapiens) (UniProt P10635). The assay is described as follows: Cytochrome P450 family 2 subfamily D member 6 (CYP2D6) small molecule antagonists: luciferase biochemical (cell-free) qHTS assay (AID 1645840; active = well fitted curve in the direction sought with a large enough effect in the repeat runs; an effect the other way counts as inactive or inconclusive; note: nearly all actives have a fitted effect of over 55% in size; note: potency is the fitted concentration of half-maximal effect). The essentials:
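P450-Glo luminescent screen: recombinant CYP2D6 enzyme–proluciferin substrate mix preincubated with compound 10 min at room temperature, then NADPH regeneration added for 1 h at room temperature. Detection reagent added for 20 min; luciferin light read as relative luminescence units.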

The target in assay [4] is Cytochrome P450 2C9 (Homo sapiens) (UniProt P11712). In words: Cytochrome P450 family 2 subfamily C member 9 (CYP2C9) small molecule antagonists: luciferase biochemical (cell-free) qHTS assay (AID 1645842; active = well fitted curve in the direction sought with a large enough effect in the repeat runs; an effect the other way counts as inactive or inconclusive; note: nearly all actives have a fitted effect of over 55% in size; note: potency is the fitted concentration of half-maximal effect). The procedure, abridged:
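Luminescence, after 20 min with luciferin detection reagent, reflected CYP2C9 turnover during a 1 h NADPH-driven reaction at 37C. Enzyme-substrate mix contained 0.4% bovine serum albumin and was preincubated with compound 10 min at room temperature.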

The nature of assay [5]: Primary qHTS for inhibitors of nuclear receptor binding SET domain protein 2 (NSD2) in an isogenic RCH-ACV NSD2 p.E1099K mutant (9B) (AID 1645876). Note: nearly all actives have a fitted effect of over 70% in size.
Assay [6] addresses Cytochrome P450 3A4 (Homo sapiens) (UniProt P08684). In words: Cytochrome P450 family 3 subfamily A member 4 (CYP3A4) small molecule antagonists: luciferase qHTS assay (AID 1645841; active = well fitted curve in the direction sought with a large enough effect in the repeat runs; an effect the other way counts as inactive or inconclusive; note: nearly all actives have a fitted effect of over 45% in size). The essentials:
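P450-Glo CYP3A4 enzyme with proluciferin substrate was preincubated with DMSO-dissolved compounds for 10 min at room temperature. NADPH regeneration solution started a 1 h reaction. Detection reagent stopped it, and luminescence was read after 20 min.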

Records with an inconclusive call do not appear. Entries that show only a call come without a potency. Active and inactive are the calls of the source. Unless noted, calls come from the whole dose curve; as a rule, active = well fitted curve in the direction sought with a large enough effect; inconclusive = small, poorly fitted or top-dose-only effect, or another doubt; inactive = no such curve, though single readings can be large; an effect the other way counts as inactive or inconclusive.

Chain of Cytochrome P450 2D6 (Homo sapiens) (P10635 whole entry, looked up): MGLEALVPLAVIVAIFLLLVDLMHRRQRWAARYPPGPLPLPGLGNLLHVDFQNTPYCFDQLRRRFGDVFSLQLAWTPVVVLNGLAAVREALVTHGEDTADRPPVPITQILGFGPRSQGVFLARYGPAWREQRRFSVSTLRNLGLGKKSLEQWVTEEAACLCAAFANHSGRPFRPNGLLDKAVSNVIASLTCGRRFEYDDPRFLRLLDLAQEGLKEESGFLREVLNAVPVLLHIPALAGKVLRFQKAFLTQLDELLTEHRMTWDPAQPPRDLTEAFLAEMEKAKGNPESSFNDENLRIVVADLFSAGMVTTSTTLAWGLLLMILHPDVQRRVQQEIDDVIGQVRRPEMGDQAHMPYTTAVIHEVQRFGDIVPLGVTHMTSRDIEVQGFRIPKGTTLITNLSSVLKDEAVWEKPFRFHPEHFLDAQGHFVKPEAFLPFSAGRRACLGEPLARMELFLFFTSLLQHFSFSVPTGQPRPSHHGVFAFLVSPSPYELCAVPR
Chain of Cytochrome P450 2C9 (Homo sapiens) (P11712 whole entry, looked up): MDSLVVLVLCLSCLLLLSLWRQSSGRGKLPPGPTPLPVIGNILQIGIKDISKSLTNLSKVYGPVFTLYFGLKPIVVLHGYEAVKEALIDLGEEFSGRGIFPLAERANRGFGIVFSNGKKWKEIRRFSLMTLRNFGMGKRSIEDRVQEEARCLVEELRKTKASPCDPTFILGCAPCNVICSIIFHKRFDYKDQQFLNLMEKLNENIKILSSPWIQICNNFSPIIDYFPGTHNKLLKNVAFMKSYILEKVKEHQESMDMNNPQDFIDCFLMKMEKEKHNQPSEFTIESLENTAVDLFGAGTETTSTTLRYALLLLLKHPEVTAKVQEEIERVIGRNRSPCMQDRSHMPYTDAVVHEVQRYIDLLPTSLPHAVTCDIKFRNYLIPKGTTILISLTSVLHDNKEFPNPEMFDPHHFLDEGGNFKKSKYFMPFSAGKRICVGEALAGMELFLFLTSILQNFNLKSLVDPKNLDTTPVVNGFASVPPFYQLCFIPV
Chain of Cytochrome P450 3A4 (Homo sapiens) (P08684 whole entry, looked up): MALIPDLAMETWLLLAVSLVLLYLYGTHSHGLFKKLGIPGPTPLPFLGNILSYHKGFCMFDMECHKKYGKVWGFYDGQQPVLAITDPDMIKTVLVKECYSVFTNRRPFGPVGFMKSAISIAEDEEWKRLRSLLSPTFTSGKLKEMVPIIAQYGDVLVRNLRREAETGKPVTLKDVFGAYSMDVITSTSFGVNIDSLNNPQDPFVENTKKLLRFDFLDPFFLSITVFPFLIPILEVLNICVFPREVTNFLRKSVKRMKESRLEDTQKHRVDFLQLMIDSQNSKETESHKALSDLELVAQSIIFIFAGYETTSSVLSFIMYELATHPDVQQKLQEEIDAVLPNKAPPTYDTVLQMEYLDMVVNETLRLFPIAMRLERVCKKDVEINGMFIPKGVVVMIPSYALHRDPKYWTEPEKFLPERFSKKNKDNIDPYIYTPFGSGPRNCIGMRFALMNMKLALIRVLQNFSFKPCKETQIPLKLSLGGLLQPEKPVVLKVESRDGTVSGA

Regarding `CCOc1ccc(C(=O)OCCN(CC)CC)cc1`, the outcome in assay [1] was inactive. Further, the Potency result in assay [2], in assay [4] and in assay [5] was “inactive” in each case. For the same compound, in assay [3], the Potency was 2720 nM (active).

With `Cc1c(Cn2ccnc2)c2ccccc2n1CCC(=O)O`, in assay [1], the result was inactive. Moreover, the Potency entry in assay [2] and in assay [5] was “inactive” each time. For the same compound, the Potency in assay [4] is 1950 nM (active).

In the case of `CCCNC(C)C(=O)Nc1c(C)csc1C(=O)OC` (stereo unspecified), the result in assay [1] was inactive. Further, the Potency result in assay [2], in assay [4] and in assay [5] was “inactive” in each case.

Turning to `CC(=O)Nc1ccccc1`, the result in assay [1] was inactive. For the same compound, the Potency result in assay [2], in assay [3], in assay [4] and in assay [5] was “inactive” each time.

In the case of `FC(F)(F)C(Cl)Br` (stereo unspecified), the result in assay [1] was inactive. Moreover, the Potency result in assay [2], in assay [4] and in assay [5] was “inactive” in each case.

For the compound `O=C(O)[C@@H]1[C@H]2C[C@H]3c4[nH]c5ccccc5c4CCN3C[C@@H]2CC[C@@H]1O`, in assay [1], the outcome was inactive. For the same compound, the Potency result in assay [2] and in assay [5] was “inactive” each time. The Potency in assay [3] is 977 nM (active).

Consider `COc1ccc2cc(CCC(C)=O)ccc2c1`, for which the outcome in assay [1] was inactive. Also, the Potency entry in assay [2], in assay [4] and in assay [5] was “inactive” each time.

With `CC(=O)NS(=O)(=O)c1ccc(N)cc1`, the outcome in assay [1] and in assay [6] was inactive. In addition, the Potency entry in assay [2] and in assay [5] was “inactive” each time.

On to `Cc1cc(NC(=O)C2=C(O)c3ccccc3S(=O)(=O)N2C)no1`, for which, in assay [1], the result was inactive. The Potency entry in assay [2], in assay [4] and in assay [5] was “inactive” throughout.

On to `CC(C)CCCC(C)CCCC(C)CCCCC(C)CCCC(C)CCCC(C)C` (stereo unspecified), for which the result in assay [1] was inactive. Further, the Potency entry in assay [2], in assay [3] and in assay [5] was “inactive” each time.

Consider `Cc1cc(OI)c(C(C)C)cc1-c1cc(C(C)C)c(OI)cc1C`, for which the outcome in assay [1] was inactive. Moreover, the Potency entry in assay [2] and in assay [5] was “inactive” throughout. Besides, in assay [4], the Potency is 12300 nM (active).

For `COc1ccc(C(=O)NCc2ccc(OCCN(C)C)cc2)cc1OC`, the result in assay [1] was inactive. For the same compound, the Potency result in assay [2] and in assay [5] was “inactive” each time.

As to `CC(=O)Nc1ccc(OCCOCCOc2ccc(NC(C)=O)cc2)cc1`, the result in assay [1] was inactive. The Potency result in assay [3] and in assay [5] was “inactive” in each case.

For `CCCCCCCC(=O)OCC(O)CO` (stereo unspecified), the result in assay [1] was inactive. Also, the Potency entry in assay [2] and in assay [5] was “inactive” throughout.

On to `CC(=O)OCC(COC(C)=O)OC(C)=O`, for which the outcome in assay [1] was inactive. The Potency entry in assay [2], in assay [4] and in assay [5] was “inactive” in each case.

Consider `CC(C)=CCC[C@@](C)(O)[C@H]1CC=C(C)CC1`, for which the outcome in assay [1] was inactive. Also, the Potency result in assay [2] and in assay [5] was “inactive” throughout.

As to `O=C(O)c1cc(=O)c2ccccc2o1`, the outcome in assay [1] and in assay [6] was inactive. For the same compound, the Potency result in assay [4] and in assay [5] was “inactive” throughout.
